Laboratory results reported in ChEMBL document CHEMBL3988442, “University of Dundee, Small-Polar-MMV Screening Library” (2021).

Biological target: AMP-activated protein kinase, AMPK (Homo sapiens) (UniProt P54646+O43741+P54619+Q9UGJ0+Q9Y478+Q13131+Q9UGI9)
Experiment: AMP-dependent Kinase enzyme assay. An in vitro enzyme assay that detects ADP turnover that is directly proportional to AMPK activity. This uses naive AMPK that is activated during the assay with MK-8722
Type: functional
Set-up: scale not given: direction of the effect not stated beside the values
Conditions: 30 µM

| SMILES | Percent Effect |
| --- | --- |
| Cc1noc(C2CCCN(Cn3cc(Br)cn3)C2)n1 (stereo not given) | -2.31% |
| COc1coc(CN2CCCC3(CCC(=O)N(C4CC4)C3)C2)cc1=O (stereo not given) | -2.13% |
| Cc1cc(N2CCC(n3cc(CN4CCNCC4)nn3)CC2)ccn1 | -7.65% |
| CC1(C(N)=O)CN(S(=O)(=O)c2cccc(F)c2)CCO1 (stereo not given) | 3.77% |
| CC(C)(C)c1nc(CC(=O)Nc2cnccc2O)cs1 | -0.224% |
| CN(C(=O)c1ccc2c(c1)nc(N1CC[C@H](O)C1)n2C)C1CCSCC1 | 9.79% |
| COC(=O)CC1CN(Cc2ccn(-c3ccc(F)cc3)n2)CCO1 (stereo not given) | -6.96% |
| CN1CCCC1CCNC(=O)c1ccccc1-n1cc(CN)cn1 (stereo not given) | 11.2% |
| CCn1cc(CN(C)Cc2cnn(-c3ccc(F)cc3)c2)cn1 | 13.6% |
| Cn1ccnc1CNC(=O)CC1CCCCO1 (stereo not given) | -3.14% |
| CC(C)N1CC(c2ccnc(Nc3nccs3)n2)C1 | 13.4% |
| CCOCC1(CNCc2cc(O)c3cc(C)ccc3n2)CC1 | -2.54% |
| O=C(NCCCn1ccnc1)C1COCC(=O)N1Cc1ccccc1 (stereo not given) | 3.38% |
| NC1CCCN(Cc2cccc(C(F)(F)F)c2)C1=O (stereo not given) | -0.911% |
| Cc1ccc(S(=O)(=O)N(C)CC(C)O)c(F)c1 (stereo not given) | 8.59% |
| CCc1nc2n(n1)CC(NCc1nc3ccccc3o1)CC2 (stereo not given) | 2.97% |
| Cc1ccccc1[C@@H]1CN(CCOCCO)C[C@H]1C(=O)O | -1.24% |
| CC(C)c1nn(C)cc1CNCc1cccc(N(C)C)c1 | -15.4% |
| COc1ncccc1-c1cc(C(=O)NC2CC2)ccn1 | -1.79% |
| Cc1c(NC(=O)c2cnc[nH]2)cccc1C(=O)NC(C)(C)C | 15% |

| SMILES | Percent Effect |
| --- | --- |
| FC(F)(F)c1csc(N2CCN(Cc3ccccn3)CC2)n1 | 7.24% |
| COc1cccc(-n2cc(CN(C)Cc3ccnc(C(C)C)n3)cn2)c1 | -12.4% |
| CC(c1nc(C2CC2)no1)N1CCc2c(ncn2C)C1 (stereo not given) | 12% |
| CC(C)NC(=O)c1nc(Cn2c(C(F)F)nc3ccccc32)no1 | 12.9% |
| CC(=O)N1CCC(Cc2ccc(-c3ccnn3C)nc2)CC1 | -2.26% |
| CCN(CC(=O)NC)C(=O)c1csc(Cc2ccccc2)n1 | -5.87% |
| Cc1ccc(C(=O)NC2CCN(C(C)C)C2)c(=O)[nH]1 (stereo not given) | -2.69% |
| COc1nsc2nc(C3CCCN3C(C)=O)ccc12 (stereo not given) | 7.38% |
| COc1cccc2c1OCC(Cc1cc(C(N)=O)ccn1)C2 (stereo not given) | -13% |
| O=C(NCC1CCS(=O)(=O)C1)N(Cc1ccco1)C1CC1 (stereo not given) | -4.86% |
| Cc1ccc2c(c1)cc(CN1CC[C@](C)(O)[C@H](C)C1)n2C | 9.89% |
| c1ccc(Cc2noc(-c3ccc(NCC4COCCO4)nc3)n2)cc1 (stereo not given) | 8.79% |
| CCOC(=O)C1(O)CCN(C(=O)Nc2cccc(F)c2)CC1 | -1.01% |
| CSc1ccc(C(=O)C2CCCN(C(=O)CCn3cncn3)C2)cc1 (stereo not given) | 10.4% |
| COc1cccc(O[C@H]2CCN(c3nc(C)cc(C)n3)CC[C@@H]2O)c1 | 1.31% |
| Cc1cc(-c2cc3nc(C)c(C)c(NCC4COCCO4)n3n2)no1 (stereo not given) | 17.6% |
| Cc1nc(CNC(=O)c2cc(COc3cccc(F)c3)[nH]n2)n[nH]1 | 0.77% |
| CC(CO)NS(=O)(=O)c1cccc(C(C)C)c1 (stereo not given) | -0.593% |
| Cc1ccccc1SCC(=O)Nn1cnnc1 | 3.33% |
| CC(c1ccc(F)cc1F)N1CCN(CCC(=O)NC(N)=O)CC1 (stereo not given) | -3.39% |
